{"source": "ChEMBL document CHEMBL1201862", "about": "“PubChem BioAssay data set” (2004)", "note": "Hit rate of the full screen: of about 400,000 compounds, about 2,100 (0.53%) were called active. Roughly 14% stayed inconclusive and do not appear here. No rule for the calls is given here. The full list was thinned out, with actives kept by preference.", "data": [{"target": "Ataxin-2 (Homo sapiens) (UniProt Q99700)", "sequence (Q99700 whole entry)": "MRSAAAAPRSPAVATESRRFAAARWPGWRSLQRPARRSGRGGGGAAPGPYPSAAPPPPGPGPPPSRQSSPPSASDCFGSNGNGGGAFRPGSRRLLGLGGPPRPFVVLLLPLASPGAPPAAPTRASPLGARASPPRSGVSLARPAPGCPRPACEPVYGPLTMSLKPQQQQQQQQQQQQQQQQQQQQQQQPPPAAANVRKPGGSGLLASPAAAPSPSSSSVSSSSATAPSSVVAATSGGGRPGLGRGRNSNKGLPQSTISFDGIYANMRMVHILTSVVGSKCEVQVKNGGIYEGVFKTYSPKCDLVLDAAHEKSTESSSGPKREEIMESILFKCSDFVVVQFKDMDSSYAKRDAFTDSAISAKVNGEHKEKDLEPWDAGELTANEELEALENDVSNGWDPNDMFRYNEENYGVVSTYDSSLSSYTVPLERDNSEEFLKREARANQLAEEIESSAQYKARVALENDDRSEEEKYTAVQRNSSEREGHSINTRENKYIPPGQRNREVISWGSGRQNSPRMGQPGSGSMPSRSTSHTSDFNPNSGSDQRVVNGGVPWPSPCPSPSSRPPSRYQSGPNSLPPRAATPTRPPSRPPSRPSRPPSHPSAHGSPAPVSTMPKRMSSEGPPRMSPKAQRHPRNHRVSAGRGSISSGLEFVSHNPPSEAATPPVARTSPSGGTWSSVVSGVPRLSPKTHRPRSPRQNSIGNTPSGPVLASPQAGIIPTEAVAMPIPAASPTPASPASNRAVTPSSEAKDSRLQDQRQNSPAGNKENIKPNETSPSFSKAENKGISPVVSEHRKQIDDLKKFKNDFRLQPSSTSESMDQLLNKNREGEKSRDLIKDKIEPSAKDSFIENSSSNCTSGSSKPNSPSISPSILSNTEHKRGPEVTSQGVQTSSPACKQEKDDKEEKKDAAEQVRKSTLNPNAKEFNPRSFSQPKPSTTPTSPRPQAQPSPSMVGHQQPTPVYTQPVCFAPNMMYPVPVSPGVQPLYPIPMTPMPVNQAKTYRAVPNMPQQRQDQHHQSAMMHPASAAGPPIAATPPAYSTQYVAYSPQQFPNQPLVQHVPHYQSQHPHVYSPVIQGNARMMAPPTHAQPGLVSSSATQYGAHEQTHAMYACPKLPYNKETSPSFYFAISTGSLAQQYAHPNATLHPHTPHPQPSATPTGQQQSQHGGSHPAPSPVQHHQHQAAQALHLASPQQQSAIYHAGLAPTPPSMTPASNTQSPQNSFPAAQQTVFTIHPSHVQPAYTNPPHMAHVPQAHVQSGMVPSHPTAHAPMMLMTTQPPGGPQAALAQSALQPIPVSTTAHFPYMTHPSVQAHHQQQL", "experiment": "qHTS for Inhibitors of ATXN expression.", "format": "functional", "values": [{"smiles": "Cc1ccccc1/C=C/c1cccc[n+]1C", "Potency": "inactive"}, {"smiles": "N=c1c(C(=O)NC2CCCC2)cc2c(=O)n3ccccc3nc2n1C1CCCCC1", "Potency": "inactive"}, {"smiles": "O=C(CCN1Cc2ccccc2C1)c1ccc2c(c1)OCCO2", "Potency": "25.1 µM (active)"}, {"smiles": "C=C1[C@@H](O)[C@H](CC(C)C)N(Cc2ccccc2Br)S1(=O)=O", "Potency": "28.2 µM (active)"}, {"smiles": "C=C(C)COc1ccc(-c2nc(N)ncc2-c2ccc(Cl)cc2)c(O)c1", "Potency": "39.8 µM (active)"}, {"smiles": "CCN(CC)CCCC(C)n1c2nc(=O)[nH]c(=O)c-2nc2cc(Cl)ccc21", "note": "(configuration not stated)", "Potency": "inactive"}, {"smiles": "CCC(C)Sc1ccc(-c2nc3cnccn3c2NC2CCCCC2)cc1", "note": "(configuration not stated)", "Potency": "inactive"}, {"smiles": "COc1cccc(CNC(=O)Cc2csc(Nc3nc(S)nc4ccccc34)n2)c1", "Potency": "inactive"}, {"smiles": "CCOC(=O)c1c(C)[nH]c(C(=O)N(C)CC(=O)Nc2ccc(OCC)c(OCC)c2)c1C", "Potency": "inactive"}, {"smiles": "CCOc1ccc(CN(C)CC(=O)Nc2cccc3ccccc23)cc1OC", "Potency": "inactive"}, {"smiles": "CCOc1cccc(CN2CCCC(C(=O)c3cccc(C(F)(F)F)c3)C2)c1O", "note": "(configuration not stated)", "Potency": "inactive"}, {"smiles": "O=C(COC(=O)/C=C/c1ccc(Br)o1)NC1CCCCC1", "Potency": "inactive"}, {"smiles": "COc1ccc2c(C#N)c3ccccn3c2c1", "Potency": "inactive"}, {"smiles": "FC(F)Oc1ccc(/C=N/NC(=S)Nc2cc(C(F)(F)F)ccc2Cl)cc1", "Potency": "39.8 µM (active)"}, {"smiles": "CCCOc1cccc(C2c3c(oc4ccc(F)cc4c3=O)C(=O)N2CCCN2CCOCC2)c1", "note": "(configuration not stated)", "Potency": "inactive"}, {"smiles": "Cc1c(N=C2N=C(NC(=O)c3ccc(F)cc3)c3ccccc32)c(=O)n(-c2ccccc2)n1C", "Potency": "inactive"}, {"smiles": "CN(C)c1ccc(/C=N/N(CCO)C2=NS(=O)(=O)c3ccccc32)cc1", "Potency": "inactive"}, {"smiles": "CCS(=O)(=O)N1CCN(Cc2c[nH]c3ccccc23)CC1", "Potency": "inactive"}, {"smiles": "CCC[C@@H](CN[C@@H](CNC)[C@H](C)CC)NCC1CCC(C(C)(C)C)CC1", "note": "(some centres not stated)", "Potency": "35.5 µM (active)"}, {"smiles": "COc1cccc(Cn2c(=O)c3ccccc3n3nc(C)cc23)c1", "Potency": "inactive"}, {"smiles": "CCOC(=O)/C(=C\\C=C1/Sc2cc(OCC)c(OCC)cc2N1CC)C(C)=O", "Potency": "inactive"}, {"smiles": "COC(=O)c1scc(C)c1S(=O)(=O)Nc1ccc(C)cc1", "Potency": "inactive"}, {"smiles": "COc1ccc(/C=c2\\s/c(=C/C(=O)c3ccc(C)cc3)[nH]c2=O)cc1OC", "Potency": "inactive"}, {"smiles": "CC(=O)c1cccc(NC(=O)C(C)OC(=O)c2cccc(S(=O)(=O)N3CCN(C)CC3)c2)c1", "note": "(configuration not stated)", "Potency": "inactive"}, {"smiles": "COc1ccc(-c2cc(C(=O)Oc3ccccc3)c3cc(C)ccc3n2)cc1", "Potency": "35.5 µM (active)"}, {"smiles": "Nc1c(C(=O)Nc2ccccc2F)sc2nc(-c3cccnc3)ccc12", "Potency": "inactive"}, {"smiles": "CN(C)CCCN(C(=O)c1cccs1)c1nc2cc3c(cc2s1)OCO3", "Potency": "inactive"}, {"smiles": "CCOC(=O)N1CCC(NS(=O)(=O)c2ccc(C)cc2)CC1", "Potency": "inactive"}, {"smiles": "C=CC(=O)/N=c1\\sc2ccccc2n1-c1ccccc1", "Potency": "37.7 µM (active)"}, {"smiles": "CCCC(=O)N(Cc1cc2cc(OC)ccc2nc1O)c1ccccc1OC", "Potency": "inactive"}, {"smiles": "CC(C)N1CCc2c(sc(NC(=O)c3cc(-c4cccs4)nc4ccccc34)c2C(N)=O)C1", "Potency": "33.6 µM (active)"}, {"smiles": "Nn1c(SCC(=O)Nc2c(F)cc(F)cc2Br)nnc1C1CCCCC1", "Potency": "inactive"}, {"smiles": "CCOc1ccc(C(=O)/C=C/c2cn(CC(O)CN3CCc4ccccc43)c3ccccc23)cc1", "note": "(configuration not stated)", "Potency": "inactive"}, {"smiles": "COc1ccc(C2=CC(c3ccccc3Cl)n3nc(-c4ccc(Cl)cc4)nc3N2)cc1", "note": "(configuration not stated)", "Potency": "inactive"}, {"smiles": "CCc1c(C2(O)CCCCC2)[nH]c2ccc(C(F)(F)F)cc12", "Potency": "25.1 µM (active)"}, {"smiles": "COc1ccc(OC)c(Nc2nc(-c3ccncc3)nc3ccccc23)c1", "Potency": "inactive"}, {"smiles": "Cc1ccccc1/C=C/c1nc(O)c2ccccc2n1", "Potency": "31.6 µM (active)"}, {"smiles": "Cc1ccc2nc(N3CCN(C)CC3)c(C=O)c(=O)n2c1", "Potency": "inactive"}, {"smiles": "COc1ccccc1CNC(=O)CCC1N=C2c3ccccc3N=C(SCc3ccc(C)cc3C)N2C1=O", "note": "(configuration not stated)", "Potency": "17.8 µM (active)"}, {"smiles": "CCn1nc(NC(=O)c2ccco2)c2cc3ccccc3nc21", "Potency": "inactive"}, {"smiles": "O=C(COC(=O)COc1cccc2ccccc12)NCC(F)(F)F", "Potency": "inactive"}, {"smiles": "COCCCn1c(=N)c(C(=O)NCc2cccnc2)cc2c(=O)n3cc(C)ccc3nc21", "Potency": "inactive"}, {"smiles": "O=C(NCc1ccccc1Cl)[C@H]1CCCN1C(=O)[C@H]1CCCN1C(=O)c1cccc2ccccc12", "Potency": "10 µM (active)"}, {"smiles": "Clc1ccc2oc(-c3ccccc3)cc(=NCCCN3CCOCC3)c2c1", "Potency": "inactive"}, {"smiles": "Nc1c(C(=O)C2CC2)sc2nc(-c3ccccc3)cc(C(F)(F)F)c12", "Potency": "inactive"}, {"smiles": "CCCc1cc(=O)oc2c3c(ccc12)OCN(Cc1ccccc1OC)C3", "Potency": "inactive"}, {"smiles": "O=[N+]([O-])c1ccc(NN=C(Oc2ccccc2)c2ccc([N+](=O)[O-])cc2)cc1", "Potency": "inactive"}, {"smiles": "Cc1n[nH]c(C)c1N1C(=O)c2cccc3c(Br)ccc(c23)C1=O", "Potency": "inactive"}, {"smiles": "CCOC(=O)Cc1c(C)c2ccc(N(CC)CC)cc2oc1=O", "Potency": "inactive"}, {"smiles": "CCn1cc(Cl)c(C(=O)Nc2cc(C(=O)OC)cc(C(=O)OC)c2)n1", "Potency": "inactive"}, {"smiles": "CCC(=O)c1cc2c(C)cc(=O)oc2c(C)c1OC(=O)C(C)C", "Potency": "inactive"}, {"smiles": "CCCCC[C@H](C)N1C[C@H](COCc2ccccc2)Oc2cc(N3CC[C@H](N(C)C)C3)ccc2S1(=O)=O", "Potency": "39.8 µM (active)"}, {"smiles": "O=C(NCCC1=CCCCC1)c1coc(=O)c(Br)c1", "Potency": "31.6 µM (active)"}, {"smiles": "CCc1cc2c(COC(=O)c3cc(S(=O)(=O)N4CCOCC4)ccc3F)cc(=O)oc2cc1O", "Potency": "inactive"}, {"smiles": "CC(C)(C)NC(=O)C(c1ccc(-c2ccccc2)cc1)N(C[C@H]1CC[C@@H]([C@@H]2CC[C@H](CO)O2)O1)C(=O)c1cccc(Cl)c1", "note": "(some centres not stated)", "Potency": "31.6 µM (active)"}, {"smiles": "COc1ccc(CCNC(=O)c2c(C)nn(-c3ccc(F)cc3)c2-n2cccc2)c(OC)c1OC", "Potency": "35.5 µM (active)"}, {"smiles": "O=C1c2cccc3cccc(c23)N1Cc1ccc(F)cc1", "Potency": "inactive"}, {"smiles": "COc1cccc(CN2C(=O)c3cccc(N)c3C2=O)c1", "Potency": "inactive"}, {"smiles": "COc1ccccc1/C=C/C(=O)OCC(=O)NCc1ccc2c(c1)OCO2", "Potency": "inactive"}, {"smiles": "COc1ccc(-c2cnc(C(N)=O)c(O)n2)cc1", "Potency": "inactive"}, {"smiles": "Cc1cc(NC(=O)CCC(=O)N(C(C(=O)NC(C)(C)C)c2ccccc2Cl)C(C)(C)C)no1", "note": "(configuration not stated)", "Potency": "inactive"}, {"smiles": "O=C(NCCS(=O)(=O)N1CCN(c2ccccc2)CC1)C1CCCCC1", "Potency": "inactive"}]}]}
